Data on 53 compounds can be found in PubChem BioAssay AID2501 (Southern Research Specialized Biocontainment Screening …, 2010).

SMILES strings stand for the structures. Screen size: about 2,200 compounds; about 1,200 (55%) were called active. The limit is not given here; nearly all actives have IC50 up to about 92 µM. So high a share suggests a set chosen from earlier hits. Some of the results follow.

This experiment can be described thus: counter assay for TAg ATPase ADP read-out – biochemical, ADP-Hunter, fluorescence, counter-screen (AID 2501).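 Also: purified T antigen ATPase.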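 As to inhibition: 0% = enzyme with vehicle and 100% = reference inhibitor wells; higher means more inhibition.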 As to conditions: series mostly up to 100 µM; inhibition: at the top concentration.
For the compound `COc1ccc(CC(O)COS(N)(=O)=O)cc1` (stereo not drawn), the inhibition (in general, the relative decrease from the control value, in per cent) was -27.6% (inactive).

For the compound `CC(C)c1ccc(C2CC(=O)N3CN(C)CSC3=C2C#N)cc1` (stereo not drawn), the “inhibition” value is 13.5% (inactive).

As to `O=C(Nc1ccc(S(=O)(=O)N2CCCC2)cc1)N1c2ccccc2Sc2ccccc21`, the “inhibition” value is 1.56% (inactive).

With `CCCCNC(=O)c1sc(=S)n2c1[nH]c(=O)c1ccccc12`, the IC50 was 57.9 µM (active).

On to `COc1cc(/C=C(\C#N)c2ccccn2)cc(OC)c1O`, for which the IC50 (commonly the point on the concentration scale where inhibition reaches its midpoint) was 4.83 µM (active).

Regarding `Cc1cccc(N2NC(=O)/C(=C/c3ccc(-c4ccc(Cl)c(C(=O)O)c4)o3)C2=O)c1`, the IC50 was 31.9 µM (active).

Consider `O=c1[nH]c(/C=C\c2ccc(O)c(O)c2)nc(O)c1[N+](=O)[O-]`, for which the IC50 was 5.5 µM (active).

As for `O=C(O)Cc1nn(Cc2ccc(Cl)cc2)c(=O)c2ccccc12`, the “inhibition” value is -11% (inactive).

For the compound `COc1cc(-c2cc(=O)c3ccccc3o2)ccc1O`, the half-maximal inhibitory concentration (IC50) is 3.14 µM (active).

As to `Cc1ccc(CNC(=O)C2CC(c3ccccc3[N+](=O)[O-])=NO2)cc1` (stereo not drawn), the “inhibition” value was 4.09% (inactive).

Take `CCCN1CCN(C(=O)c2cc(COc3ccc4ncccc4c3)on2)CC1`: the “inhibition” value was -34.6% (inactive).

`CCOc1cccc(=O)c2c(C)n(Cc3ccco3)c(C)c12`: the “inhibition” value was 27.8% (inactive).

As to `CN(Cc1ccco1)S(=O)(=O)c1nnc(NC(=O)c2cccc(Cl)c2)s1`, the “inhibition” value was -22.5% (inactive).

Take `COc1ccc(NC(=O)N2CCCC(C(=O)Nc3cccc(C)c3C)C2)cc1` (stereo not drawn): the “inhibition” value is 21.9% (inactive).

Turning to `O=C(c1ccc2ncsc2c1)N1CCN(c2ccc(O)cc2)CC1`, the IC50 was 3.9 µM (active).

Take `O=C(c1nnsc1S(=O)c1ccc(Cl)cc1)N1CCOCC1` (stereo not drawn): the “inhibition” value is -15.7% (inactive).

For `CC(C)NC(=O)C1CCN(C2CCN(Cc3ccc4cccc(F)c4n3)CC2)CC1`, the “inhibition” value is -6.96% (inactive).

Regarding `Cc1cc2c(N=O)c(NO)ccc2[nH]1`, the concentration for half-maximal inhibition (IC50) was 24.4 µM (active).

On to `O=C(c1cc(F)ccc1F)C1CCCN(C(=O)c2ccc(F)cc2Cl)C1` (stereo not drawn), for which the “inhibition” value was -16.2% (inactive).

With `C=CCOc1ccccc1CNc1ccc2[nH]c(=O)[nH]c2c1`, the IC50 is 5.14 µM (active).

On to `Cc1cc(/C=C2\SC(=S)NC2=O)c(C)n1-c1cccc(O)c1`, for which the “inhibition” value was 6.67% (inactive).

For `Cc1cc2ccccc2n1CCNC(=O)COc1ccc2ccccc2c1`, the “inhibition” value is -19.9% (inactive).

Regarding `COc1cccc([C@H](O)Cn2cc(-c3ccc(CON=C(C)C)cc3)nn2)c1`, the “inhibition” value is 16.7% (inactive).

With `CCCc1cc(=O)oc2cc(C)c(CN3CCCC3)c(O)c12`, the “inhibition” value is -145% (inactive).

For `NC1=NC(=O)S/C1=C\c1ccc(O)cc1`, the IC50 is 3.6 µM (active).

`Cc1[nH]n(-c2ccccc2)c(=S)c1C=Nc1ccc([N+](=O)[O-])cc1`: the IC50 was 48 µM (active).

Take `CCOC(=O)c1c(NC(=O)c2ccc(S(=O)(=O)N(C)CC3CCCO3)cc2)sc2c1CC(C)(C)NC2(C)C` (stereo not drawn): the “inhibition” value is 0.64% (inactive).

As for `CC1(OC(=O)C2CCCC2)C(=O)C=C2C=C(c3ccsc3)N(Cc3ccco3)C=C2C1=O` (stereo not drawn), the “inhibition” value is 6.05% (inactive).

On to `O=c1cc(CN2CCN(Cc3ccccc3)CC2)c2ccc(O)c(O)c2o1`, for which the IC50 was 10.9 µM (active).

On to `COC(=O)CSc1nnc(CNc2ccc(OC)cc2)n1C`, for which the IC50 is 19.3 µM (active).

In the case of `CCC[C@@H]1CCCO[C@@](C(=O)NCc2ccc(S(C)(=O)=O)cc2)(C(F)(F)F)C1`, the “inhibition” value is 8.24% (inactive).

Regarding `CN=c1nc(-c2ccccc2)n(-c2ccccc2)s1`, the IC50 is 11.8 µM (active).

`O=c1c2ccccc2nc(COc2ccccc2)n1/N=C/c1ccc(O)c(O)c1`: the IC50 is 12.1 µM (active).

As for `COc1cc(/C=N/Nc2nc3ccccc3o2)cc(OC)c1O`, the concentration for half-maximal inhibition (IC50) was 6.58 µM (active).

As for `N#C/C(=C\c1ccc(O)c(O)c1)C(=O)N1CCc2ccccc21`, the concentration for half-maximal inhibition (IC50) was 9.2 µM (active).

On to `N#C/C(=C\c1ccc(N2CCOCC2)o1)C(=O)Nc1ccc(O)cc1`, for which the IC50 was 1.66 µM (active).

On to `CCOc1ccc(OC(=O)c2cccc(S(=O)(=O)N3CCN(C)CC3)c2)cc1`, for which the IC50 was 41.5 µM (active).

Turning to `O=C(NCc1cccnc1)C(=O)Nc1cc2c3c(c1)CC(=O)N3CCC2`, the “inhibition” value was -6.82% (inactive).

As to `COc1ccc(NN=Nc2nc3c([nH]2)c(=O)n(C)c(=O)n3C)cc1`, the IC50 was 25.4 µM (active).

Take `COc1cc(/C=N/NC(=O)NC2CCCCC2)ccc1O`: the half-inhibitory concentration (IC50) was 3.75 µM (active).

As for `CCOC(=O)c1c(C)c(C(=O)Nc2ccc(N(C)C)cc2)c(C)n1CC`, the IC50 is 10.6 µM (active).

Take `Oc1ccc(/C=N/NC(=S)Nc2cccnc2)cc1`: the 50% inhibitory concentration (IC50) is 0.9 µM (active).

Regarding `CCOc1ccc(/C=C(\C#N)C(=O)NC2CC2)c(OCC)c1`, the “inhibition” value is 2.06% (inactive).

With `C/C(=C/c1oc2ccc(O)cc2c1[N+](=O)[O-])N(C)C`, the IC50 is 5.75 µM (active).

Turning to `CCCC(=O)O[C@]1(C(=O)CO)CC[C@H]2[C@@H]3CCC4=CC(=O)CC[C@]4(C)[C@H]3[C@@H](O)C[C@@]21C`, the “inhibition” value is 23.6% (inactive).

As to `COc1cc(/C(C)=N/NC(=O)Cc2c(C)[nH][nH]c2=O)ccc1O`, the IC50 was 3.72 µM (active).

Turning to `N#CCn1c(CCl)nc2ccccc2c1=O`, the “inhibition” value is -26.1% (inactive).

For the compound `O=C(NCCO)c1ccc2nc(-c3ccco3)c(-c3ccco3)nc2c1`, the “inhibition” value is -13.4% (inactive).

`Cc1ccsc1C=Nc1ccc(O)cc1`: the IC50 was 5.76 µM (active).

Regarding `CC(C)(C)n1nnnc1C(c1ccncc1)N1CCN(c2ccc(O)cc2)CC1` (stereo not drawn), the 50% inhibitory concentration (IC50) was 6.75 µM (active).

Regarding `O=C(Nc1ccc(O)cc1)C1CC=CCC1` (stereo not drawn), the IC50 was 6.87 µM (active).

For `O=C(Cc1coc(-c2ccc(F)cc2)n1)NCc1ccccc1`, the “inhibition” value was 6.02% (inactive).

In the case of `Cc1ccccc1CN(C)C(=O)COC(=O)CSc1ccc([N+](=O)[O-])cc1`, the “inhibition” value is -30.8% (inactive).
